The values below come from PubChem BioAssay (EPA / NIEHS).

Records with an inconclusive call do not appear. Activity calls are given as the source filed them. Rule for the calls, unless noted: active = hit-call score of the fitted dose curve at least 0.9, where 1 is the maximum; inconclusive = response in the unintended direction; inactive = score below 0.9.

Test [1] has as its target human Norepinephrine Transporter (NET), SLC6A2 (gene 6530) (UniProt P23975). Description: NVS_TR_hNET: NovaScreen (NVS) Transporter Assay for human Norepinephrine Transporter (NET) (AID 2283377).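 For AC50: displacement of radioligand from human NET seen as loss of scintillation signal.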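 Note: cell-free membrane protein extracted from CHO cells expressing human NET.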 The method, boiled down: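 Scintillation counts of filter-retained radioligand served as the readout, taken 1 h post-dosing in a cell-free CHO-derived system. Test chemicals ran first at 25 uM in duplicate; confirmed hits were retested across concentrations.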

Test [2] addresses mouse Estrogen Receptor alpha (Era), Esr1 (gene 13982) (UniProt P19785). As to the kind of experiment: NVS_NR_mERa: NovaScreen (NVS) Nuclear Receptor Binding Assay for mouse Estrogen Receptor alpha (Era) (AID 2283378).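 Note: hit means loss of bound radioligand signal relative to DMSO.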 In a few lines:
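Filter scintillation counts of bound radioligand, measured 18 h post-dose, gave the readout; decreased signal relative to DMSO controls indicated displacement from mouse Era. Primary screen ran in duplicate at 25 uM; active chemicals were retested across concentrations.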

Test [3] addresses Estrogen receptor (Homo sapiens) (UniProt P03372). Description: OT_ERa_GFPERaERE_0480: Odyssey Thera (OT) 8-hour HeLa Transcription Induction Assay for Estrogen Receptor (AID 2283381; active = hit-call score of the fitted dose curve at least 0.9, where 1 is the maximum; inactive = score below 0.9). In a few lines: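 HeLa cells dosed with compound and imaged by fluorescence microscopy at 8 h; GFP induction from an ERE reporter quantified by high-content image analysis and fitted as gain of signal against DMSO baseline.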

Test [4] shares this target. Description: OT_ERa_GFPERaERE_0120: Odyssey Thera (OT) 2-hour HeLa Transcription Induction Assay for Estrogen Receptor (AID 2283382). In a few lines:
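HeLa cells were dosed with test chemical and read 2 hours later for GFP-ERα/ERE-linked fluorescent protein induction by fluorescence microscopy. Gain-of-signal was fitted relative to DMSO baseline, quantified by high content image analysis.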

The target of test [5] is Bile acid receptor (Homo sapiens) (UniProt Q96RI1). As to the kind of experiment: OT_FXR_FXRSRC1_0480: Odyssey Thera (OT) 8-hour HEK293T Protein-Complementation Assay for Farnesoid X receptor/SRC-1 Co-activator (AID 2283383). In a few lines: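 HEK293T cells expressing FXR and SRC-1 fused to reporter fragments were dosed with compound for 8 h; fluorescence from the reconstituted reporter marked co-activator recruitment. Gain of signal was fitted against the DMSO baseline.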
Sequence of Bile acid receptor (Homo sapiens) (Q96RI1 whole entry, looked up, the tested form may be a part): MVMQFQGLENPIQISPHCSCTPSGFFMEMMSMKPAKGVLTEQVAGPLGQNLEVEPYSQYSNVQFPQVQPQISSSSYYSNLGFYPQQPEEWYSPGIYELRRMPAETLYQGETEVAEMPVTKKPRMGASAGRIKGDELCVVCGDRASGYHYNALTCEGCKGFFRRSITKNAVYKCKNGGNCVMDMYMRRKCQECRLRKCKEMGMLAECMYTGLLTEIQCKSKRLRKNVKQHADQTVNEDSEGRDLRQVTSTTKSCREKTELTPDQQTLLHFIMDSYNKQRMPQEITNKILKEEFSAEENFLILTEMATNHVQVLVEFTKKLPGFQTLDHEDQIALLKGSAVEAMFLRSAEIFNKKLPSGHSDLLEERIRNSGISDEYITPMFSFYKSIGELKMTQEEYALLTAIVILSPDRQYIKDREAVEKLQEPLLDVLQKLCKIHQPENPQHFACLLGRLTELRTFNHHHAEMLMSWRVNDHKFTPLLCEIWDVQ

Test [6] has as its target Peroxisome proliferator-activated receptor gamma (Homo sapiens) (UniProt P37231). Description: OT_PPARg_PPARgSRC1_0480: Odyssey Thera (OT) 8-hour Protein-Complementation Assay for Peroxisome Proliferator-activated Receptor Gamma / SRC-1 Co-activator (AID 2283387).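 Note: nuclear to cytoplasmic split Venus YFP fluorescence ratio reporting PPARg SRC-1 interaction.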 In a few lines: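 Split-YFP (IFP1/IFP2) PPARg/SRC-1 reporter, HEK293T, 37 °C, 5% CO2; 8 h compound; formaldehyde fix + Draq5; high-content imaging, N/C ratio, ≥350 cells/image, positive direction vs DMSO.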

The target of test [7] is Retinoic acid receptor RXR-alpha (Homo sapiens) (UniProt P19793). Description: OT_NURR1_NURR1RXRa_1440: Odyssey Thera (OT) 24-hour HEK293T Protein Complementation Assay for Nurr1/retinoid X receptor (RXR) (AID 2283386). The method, boiled down:
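HEK293T cells were dosed with compound and read 24 h later by fluorescence intensity in a protein-fragment complementation format, where Nurr1–RXRα interaction reconstitutes a split reporter. Activity was fitted as gain of signal relative to DMSO baseline.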

Test [8] has as its target Peroxisome proliferator-activated receptor gamma (Homo sapiens) (UniProt P37231). Description: OT_PPARg_PPARgSRC1_1440: Odyssey Thera (OT) 24-hour Protein-Complementation Assay for Peroxisome Proliferator-activated Receptor Gamma/ SRC-1 Co-activator (AID 2283388).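 Note: nuclear to cytoplasmic ratio of reconstituted Venus YFP fluorescence in fixed imaged cells.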 The method, boiled down: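 Readout: nuclear-to-cytoplasmic 488 nm fluorescence ratio, ≥350 cells per image, 8 images per well, after 24 h compound exposure of HEK293T expressing PPARg/SRC-1 split-YFP fusions. Activity fitted in positive direction against DMSO.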

Test [9] in a line: CEETOX_H295R_11DCORT: CeeTox H295R High-throughput Steroidogenesis Assay for 11-Deoxycortisol (11DCORT) (AID 2283432; active = hit-call score of the fitted dose curve at least 0.9, where 1 is the maximum; inactive = score below 0.9;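 for AC50: 11-deoxycortisol secreted into the medium measured by LC-MS/MS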). Particulars: actives raise or lower the signal. In a few lines: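 Steroidogenesis in human H295R cells: 48 h chemical exposure after forskolin priming, 11-deoxycortisol measured by LC-MS/MS.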
The nature of test [10]: CEETOX_H295R_OHPREG: CeeTox H295R High-throughput Steroidogenesis Assay for OH-Pregnenolone (OHPREG) (AID 2283434; active = hit-call score of the fitted dose curve at least 0.9, where 1 is the maximum; inactive = score below 0.9). Conditions: actives raise or lower the signal. In a few lines: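 Hormone levels in spent medium were measured by tandem mass spectrometry following liquid-liquid extraction. Cells (H295R) had been forskolin-stimulated (10 uM, 48 h) before a 48 h chemical exposure at 0.1% DMSO, with activity fitted in both directions against DMSO.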

Test [11] is described as follows: CEETOX_H295R_OHPROG: CeeTox H295R High-throughput Steroidogenesis Assay for OH-Progesterone (OHPROG) (AID 2283435; active = hit-call score of the fitted dose curve at least 0.9, where 1 is the maximum; inactive = score below 0.9). Conditions: actives raise or lower the signal. In a few lines: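 H295R human adrenal cells were prestimulated 48 h with 10 uM forskolin, then exposed 48 h to test chemical (0.1% DMSO final). 17alpha-hydroxyprogesterone in medium was measured by HPLC-MS/MS after MTBE extraction; bidirectional fitting vs DMSO.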

Test [12] in a line: CEETOX_H295R_CORTIC: CeeTox H295R High-throughput Steroidogenesis Assay for Corticosterone (CORTIC) (AID 2283437; active = hit-call score of the fitted dose curve at least 0.9, where 1 is the maximum; inactive = score below 0.9;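 note: corticosterone secreted into medium quantified by mass spectrometry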). Conditions: actives raise or lower the signal. In a few lines:
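Corticosterone secreted into medium is measured by reverse-phase HPLC with tandem MS following liquid-liquid extraction. Cells are forskolin-stimulated (10 uM, 48 h) before 48 h test exposure; activity fitted in both directions against DMSO.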

Test [13] in a line: CEETOX_H295R_CORTISOL: CeeTox H295R High-throughput Steroidogenesis Assay for Cortisol (AID 2283438; active = hit-call score of the fitted dose curve at least 0.9, where 1 is the maximum; inactive = score below 0.9;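 note: cortisol secreted into medium quantified by LC-MS/MS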). Particulars: actives raise or lower the signal. In a few lines: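 H295R human adrenal cells were prestimulated 48 h with 10 uM forskolin, then exposed 48 h to test chemical (0.1% DMSO final). Medium cortisol was quantified by HPLC-MS/MS after MTBE extraction; bidirectional fitting relative to DMSO baseline.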

Test [14] can be described thus: CEETOX_H295R_DOC: CeeTox H295R High-throughput Steroidogenesis Assay for DOC (AID 2283439; active = hit-call score of the fitted dose curve at least 0.9, where 1 is the maximum; inactive = score below 0.9). Particulars: actives raise or lower the signal. In a few lines:
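H295R adrenal cells prestimulated 48 h with 10 uM forskolin, then exposed 48 h to test chemical (0.1% DMSO final). Medium 11-deoxycorticosterone extracted with MTBE, quantified by HPLC-MS/MS; bidirectional fit versus DMSO baseline; MTT viability in same wells.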

Test [15] can be described thus: CEETOX_H295R_ESTRADIOL: CeeTox H295R High-throughput Steroidogenesis Assay for Estradiol (AID 2283440; active = hit-call score of the fitted dose curve at least 0.9, where 1 is the maximum; inactive = score below 0.9;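 note: estradiol secreted into medium quantified by LC-MS/MS after dansyl derivatisation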). Conditions: actives raise or lower the signal. In a few lines:
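H295R, 48 h forskolin (10 uM) prestim → 48 h compound, 0.1% DMSO final. Estradiol in medium: MTBE extraction, dansyl chloride derivatization, LC-MS/MS. Fit bidirectional vs DMSO baseline; MTT viability in same wells.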

The nature of test [16]: CEETOX_H295R_ESTRONE: CeeTox H295R High-throughput Steroidogenesis Assay for Estrone (AID 2283441; active = hit-call score of the fitted dose curve at least 0.9, where 1 is the maximum; inactive = score below 0.9;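 note: estrone secreted into medium measured by LC-MS/MS after dansyl derivatization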). Particulars: actives raise or lower the signal. In a few lines: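 H295R cells; 48 h forskolin (10 uM) prestimulation; 48 h compound exposure, 0.1% DMSO final. Medium estrone: MTBE extraction, dansyl derivatization, HPLC-MS/MS. Bidirectional fit vs DMSO.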
Test [17] concerns the target Agonist Androgen Response Element (ARE), AR (gene 367) (UniProt P10275). As to the kind of experiment: OT_AR_ARELUC_AG_1440: Odyssey Thera (OT) 24-hour CHO-K1 Luciferase Assay for Agonist Androgen Response Element (ARE) (AID 2283379). The method, boiled down: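 Agonist mode, 24 h exposure in CHO-K1 ARE-luciferase cells; values reflect luminescence induction over vehicle.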

Test [18] addresses Retinoic acid receptor RXR-alpha (Homo sapiens) (UniProt P19793). As to the kind of experiment: OT_NURR1_NURR1RXRa_0480: Odyssey Thera (OT) 8-hour HEK293T Protein Complementation Assay for Nurr1/retinoid X receptor (RXR) (AID 2283385). In a few lines: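 HEK293T cells expressing Nurr1 and RXRα fused to reporter fragments were dosed with compound for 8 hours. Complex formation was read as fluorescence intensity and analysed as gain of signal against DMSO as baseline.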

Test [19] has as its target Estrogen receptor beta (Homo sapiens) (UniProt Q92731). Description: OT_ER_ERbERb_1440: Odyssey Thera (OT) 24-hour HEK293T Protein-Complementation Assay for Estrogen Receptor-beta/-beta Homodimer (AID 2283380).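 Note: fluorescence gain from ER beta LBD homodimer complementation read by laser scanning cytometry; scored as signal increase over DMSO baseline for both agonists and antagonists.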 The method, boiled down:
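Fluorescence increase, nuclear for agonists or whole-cell for antagonists, relative to DMSO vehicle, quantified by laser scanning cytometer after fixation and Draq5 staining. Readout from 24 h treatment of HEK293T cells carrying complementation-paired ER beta LBD (aa 310-547).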

Sequence of human Norepinephrine Transporter (NET), SLC6A2 (gene 6530) (P23975 whole entry, looked up): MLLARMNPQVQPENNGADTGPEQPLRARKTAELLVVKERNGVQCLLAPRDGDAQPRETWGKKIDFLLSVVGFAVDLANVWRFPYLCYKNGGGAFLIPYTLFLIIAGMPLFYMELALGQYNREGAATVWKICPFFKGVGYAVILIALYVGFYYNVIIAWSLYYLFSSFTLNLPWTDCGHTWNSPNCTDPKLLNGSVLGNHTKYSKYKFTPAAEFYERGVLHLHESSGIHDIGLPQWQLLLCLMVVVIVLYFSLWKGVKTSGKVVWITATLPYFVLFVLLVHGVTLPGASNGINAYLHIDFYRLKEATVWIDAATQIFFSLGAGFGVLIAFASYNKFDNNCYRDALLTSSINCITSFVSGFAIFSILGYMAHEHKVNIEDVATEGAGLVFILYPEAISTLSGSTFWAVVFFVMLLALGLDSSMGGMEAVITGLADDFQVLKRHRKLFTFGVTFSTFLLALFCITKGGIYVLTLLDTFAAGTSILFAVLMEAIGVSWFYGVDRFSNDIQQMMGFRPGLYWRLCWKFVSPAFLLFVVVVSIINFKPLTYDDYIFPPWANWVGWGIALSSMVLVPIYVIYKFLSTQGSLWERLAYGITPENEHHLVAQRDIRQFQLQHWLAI
Sequence of Retinoic acid receptor RXR-alpha (Homo sapiens) (P19793 whole entry, looked up, the tested form may be a part): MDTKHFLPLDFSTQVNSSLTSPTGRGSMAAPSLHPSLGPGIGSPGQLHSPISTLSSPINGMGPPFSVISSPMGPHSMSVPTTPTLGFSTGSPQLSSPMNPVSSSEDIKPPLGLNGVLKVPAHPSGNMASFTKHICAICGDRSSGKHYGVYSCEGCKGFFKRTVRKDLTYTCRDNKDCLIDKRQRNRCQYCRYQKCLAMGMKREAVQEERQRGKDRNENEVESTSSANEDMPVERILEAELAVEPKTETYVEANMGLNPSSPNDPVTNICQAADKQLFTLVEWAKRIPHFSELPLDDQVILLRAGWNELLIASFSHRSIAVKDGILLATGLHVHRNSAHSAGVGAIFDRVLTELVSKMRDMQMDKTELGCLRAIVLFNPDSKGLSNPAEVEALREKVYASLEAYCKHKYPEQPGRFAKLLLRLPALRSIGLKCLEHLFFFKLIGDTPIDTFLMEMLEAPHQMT
Sequence of Estrogen receptor (Homo sapiens) (P03372 whole entry, looked up): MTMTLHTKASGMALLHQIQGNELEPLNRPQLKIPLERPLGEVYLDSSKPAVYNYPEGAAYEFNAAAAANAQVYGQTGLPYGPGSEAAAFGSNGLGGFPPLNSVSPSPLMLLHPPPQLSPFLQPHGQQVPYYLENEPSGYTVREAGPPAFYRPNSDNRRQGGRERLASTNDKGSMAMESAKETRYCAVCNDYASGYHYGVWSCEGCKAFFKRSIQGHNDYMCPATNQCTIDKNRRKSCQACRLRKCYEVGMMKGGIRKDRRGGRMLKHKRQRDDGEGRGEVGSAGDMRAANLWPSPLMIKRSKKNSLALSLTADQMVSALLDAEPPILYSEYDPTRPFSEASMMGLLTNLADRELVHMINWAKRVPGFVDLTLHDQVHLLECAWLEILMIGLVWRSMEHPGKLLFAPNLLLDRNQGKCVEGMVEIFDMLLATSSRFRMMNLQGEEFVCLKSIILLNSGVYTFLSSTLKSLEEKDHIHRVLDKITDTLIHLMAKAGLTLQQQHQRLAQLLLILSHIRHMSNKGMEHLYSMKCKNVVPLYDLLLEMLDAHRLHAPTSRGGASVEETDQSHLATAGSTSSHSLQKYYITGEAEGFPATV
Sequence of mouse Estrogen Receptor alpha (Era), Esr1 (gene 13982) (P19785 whole entry, looked up): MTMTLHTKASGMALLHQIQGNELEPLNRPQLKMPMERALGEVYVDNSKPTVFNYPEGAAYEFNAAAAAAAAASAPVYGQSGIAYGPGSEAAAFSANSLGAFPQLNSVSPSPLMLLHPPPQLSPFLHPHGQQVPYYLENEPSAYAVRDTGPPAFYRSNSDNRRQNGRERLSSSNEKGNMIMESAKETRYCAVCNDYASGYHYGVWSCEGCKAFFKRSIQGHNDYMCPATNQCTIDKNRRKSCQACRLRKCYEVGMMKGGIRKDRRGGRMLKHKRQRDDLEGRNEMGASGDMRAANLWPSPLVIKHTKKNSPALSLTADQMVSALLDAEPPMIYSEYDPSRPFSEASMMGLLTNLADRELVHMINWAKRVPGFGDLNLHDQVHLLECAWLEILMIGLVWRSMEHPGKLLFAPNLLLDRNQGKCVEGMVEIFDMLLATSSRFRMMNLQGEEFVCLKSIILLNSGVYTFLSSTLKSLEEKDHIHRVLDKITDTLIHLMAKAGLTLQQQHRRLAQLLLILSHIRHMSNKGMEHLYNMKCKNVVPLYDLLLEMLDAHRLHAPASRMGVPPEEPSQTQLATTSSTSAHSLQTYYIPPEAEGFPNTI
Sequence of Agonist Androgen Response Element (ARE), AR (gene 367) (P10275 whole entry, looked up): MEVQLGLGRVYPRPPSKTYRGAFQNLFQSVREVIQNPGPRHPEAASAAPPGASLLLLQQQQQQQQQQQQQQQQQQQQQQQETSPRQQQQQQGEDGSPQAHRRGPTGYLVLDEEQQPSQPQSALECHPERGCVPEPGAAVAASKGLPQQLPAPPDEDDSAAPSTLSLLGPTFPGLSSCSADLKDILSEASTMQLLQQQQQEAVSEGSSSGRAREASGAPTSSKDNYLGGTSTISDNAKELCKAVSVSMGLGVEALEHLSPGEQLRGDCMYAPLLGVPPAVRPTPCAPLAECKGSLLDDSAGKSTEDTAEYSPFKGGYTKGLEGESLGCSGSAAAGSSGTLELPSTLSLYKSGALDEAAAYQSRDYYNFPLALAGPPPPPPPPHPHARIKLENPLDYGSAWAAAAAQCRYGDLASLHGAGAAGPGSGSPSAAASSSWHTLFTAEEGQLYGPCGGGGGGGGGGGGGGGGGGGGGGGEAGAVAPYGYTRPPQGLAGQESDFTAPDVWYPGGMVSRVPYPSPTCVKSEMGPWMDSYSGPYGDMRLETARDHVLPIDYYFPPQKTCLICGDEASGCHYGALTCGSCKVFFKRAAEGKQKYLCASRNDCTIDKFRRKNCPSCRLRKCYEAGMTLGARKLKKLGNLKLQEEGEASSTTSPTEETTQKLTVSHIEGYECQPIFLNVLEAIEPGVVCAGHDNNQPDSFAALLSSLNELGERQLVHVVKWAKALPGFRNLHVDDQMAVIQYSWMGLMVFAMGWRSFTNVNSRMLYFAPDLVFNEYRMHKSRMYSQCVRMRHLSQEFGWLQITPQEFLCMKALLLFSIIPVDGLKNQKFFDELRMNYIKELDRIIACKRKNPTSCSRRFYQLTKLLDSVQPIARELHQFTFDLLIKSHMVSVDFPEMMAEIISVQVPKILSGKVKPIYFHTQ
Sequence of Peroxisome proliferator-activated receptor gamma (Homo sapiens) (P37231 whole entry, looked up, the tested form may be a part): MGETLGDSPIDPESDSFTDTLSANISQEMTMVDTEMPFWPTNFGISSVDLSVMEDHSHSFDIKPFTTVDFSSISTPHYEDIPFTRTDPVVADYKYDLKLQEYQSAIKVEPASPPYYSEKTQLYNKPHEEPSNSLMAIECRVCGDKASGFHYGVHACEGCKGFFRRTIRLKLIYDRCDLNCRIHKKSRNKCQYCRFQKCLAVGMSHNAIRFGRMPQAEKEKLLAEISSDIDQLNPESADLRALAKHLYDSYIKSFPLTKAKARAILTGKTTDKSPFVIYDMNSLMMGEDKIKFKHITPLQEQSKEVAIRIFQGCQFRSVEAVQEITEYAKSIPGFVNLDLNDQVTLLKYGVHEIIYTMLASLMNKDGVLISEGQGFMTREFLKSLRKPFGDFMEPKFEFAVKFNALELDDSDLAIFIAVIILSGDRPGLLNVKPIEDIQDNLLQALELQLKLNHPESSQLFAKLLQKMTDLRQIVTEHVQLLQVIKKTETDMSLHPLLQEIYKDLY
Sequence of Estrogen receptor beta (Homo sapiens) (Q92731 whole entry, looked up, the tested form may be a part): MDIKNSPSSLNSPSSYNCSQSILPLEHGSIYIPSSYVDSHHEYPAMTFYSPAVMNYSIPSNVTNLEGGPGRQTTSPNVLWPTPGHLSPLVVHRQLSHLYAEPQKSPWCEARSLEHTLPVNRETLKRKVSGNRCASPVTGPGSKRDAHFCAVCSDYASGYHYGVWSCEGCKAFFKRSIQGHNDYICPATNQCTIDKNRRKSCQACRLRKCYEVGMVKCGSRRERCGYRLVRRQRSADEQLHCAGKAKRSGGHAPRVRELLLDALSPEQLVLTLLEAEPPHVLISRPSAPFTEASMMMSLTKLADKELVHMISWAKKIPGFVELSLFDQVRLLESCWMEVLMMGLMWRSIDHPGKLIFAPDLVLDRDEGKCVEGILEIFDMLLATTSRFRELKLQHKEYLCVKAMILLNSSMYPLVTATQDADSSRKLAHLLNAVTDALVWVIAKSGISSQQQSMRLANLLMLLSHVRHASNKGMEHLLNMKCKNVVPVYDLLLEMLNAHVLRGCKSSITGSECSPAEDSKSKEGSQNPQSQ

For the compound `c1ccc(-c2nc3ccccc3[nH]2)cc1`, in test [1], the AC50 (as a rule, the midpoint of the concentration-response curve, whichever way the signal moves) was 12 µM (active).

For the compound `C=C[Si](OCCOC)(OCCOC)OCCOC`, the concentration at half-maximal activity (AC50) in [2] is 10.5 µM (active). In addition, the compound was called inactive in test [3], in [4], in [5] and in test [6].

Regarding `O=C(OCc1ccccc1)c1ccc(O)cc1`, the AC50 in test [2] is 1.08 µM (active); in test [5], 50 µM (active); in test [7], 69.9 µM (active); in [9] it was 36.8 µM (active); in test [10], 30.5 µM (active); in test [11] it was 13.5 µM (active). Besides, the AC50 in test [13] was 36.9 µM (active); in test [14] it was 42.7 µM (active); in [15], 50 µM (active); in [16], 37.5 µM (active). Further, the call in test [3], in [4], in [6], in test [8] and in test [12] was inactive.

Consider `COc1ccc(-c2coc3cc(O)cc(O)c3c2=O)cc1`, for which the result in test [2], in test [6], in test [12], in test [15] and in test [16] was inactive. Also, the AC50 in test [3] is 8.5 µM (active); in [4], 12.4 µM (active); in test [9], 6.15 µM (active); in test [10], 7.39 µM (active); in test [11], 7.4 µM (active); in [13], 3.65 µM (active). For the same compound, the AC50 in [14] is 5 µM (active).

For the compound `C=C1C[C@H]2[C@@H]3C=C(C)C4=CC(=O)CC[C@]4(C)[C@H]3CC[C@]2(C)[C@@]1(OC(C)=O)C(C)=O`, the values for the AC50 in test [2], in test [17] and in test [7] were 29.2 µM (active), 0.0079 µM (active) and 49.5 µM (active), respectively. Also, the compound was classed as inactive in test [3], in test [4] and in test [6].

`CO[Si](C)(C)OC`: the call in test [2], in [3], in test [4], in test [18] and in test [6] was inactive.

For the compound `CCC[Si](OC)(OC)OC`, the call in test [17], in [3], in [4], in test [5] and in [7] was inactive.

As to `CCCCCCCOC(=O)c1ccc(O)cc1`, the compound was classed as inactive in test [2] and in test [6]. For the same compound, the values for the AC50 in [3], in test [4] and in test [7] were 3.39 µM (active), 3.08 µM (active) and 90.7 µM (active), respectively.

On to `CC/C=C\C/C=C\C/C=C\CCCCCCCC(=O)OC`, for which, in test [1], the AC50 is 11.1 µM (active).

Take `CC(C)(C)NC(=O)[C@H]1CC[C@H]2[C@@H]3CC[C@H]4NC(=O)C=C[C@]4(C)[C@H]3CC[C@]12C`: the call in [2], in test [3], in test [5], in test [6], in test [8] and in test [11] was inactive. In test [12], the result was inactive. For the same compound, the AC50 was 34.4 µM (active) in test [9], 36.3 µM (active) in [13] and 13.5 µM (active) in test [14].

`O=c1c(O)c(-c2ccc(O)cc2O)oc2cc(O)cc(O)c12`: the result in test [2], in test [3], in test [4], in test [18], in test [7] and in test [6] was inactive. The call in [8] was inactive.

As to `N#Cc1ccc(C2CCCc3cncn32)cc1` (centres undefined), the result in [2], in test [7] and in [6] was inactive. The AC50 was 18.2 µM (active) in test [3] and 15.8 µM (active) in test [4].

As to `CC(C)=CCCC(C)=CC#N`, the outcome in test [2], in test [3], in test [4], in test [5] and in [6] was inactive.

As to `Oc1ccc(/C=C/c2cc(O)cc(O)c2)cc1`, in [1], the AC50 was 3.12 µM (active).

Take `CCCCCCCCCCCCc1ccc(O)cc1`: the result in [2] was inactive. In addition, the AC50 in [3] is 0.444 µM (active); in [4], 0.612 µM (active).

Consider `c1ccc2c(c1)[nH]c1ccccc12`, for which the AC50 in test [1] is 0.94 µM (active).

As for `CC(C=O)c1ccccc1` (centres undefined), the compound was called inactive in test [1].

`COC(=O)C=Cc1ccccc1`: the outcome in [1] was inactive.

Turning to `Oc1ccc(-c2ccccc2)c(Cl)c1`, the result in [2], in test [17], in test [4] and in test [6] was inactive. Moreover, the AC50 in test [19] is 18.1 µM (active); in [3], 91 µM (active); in test [7], 69.5 µM (active).

For `O=C(O)c1cc(O)c2ccccc2c1O`, the outcome in test [19], in test [7], in test [9], in test [10], in [11] and in test [12] was inactive. Also, the result in [13], in test [15] and in [16] was inactive. For the same compound, the AC50 in test [3] was 18.1 µM (active); in [4] it was 25.4 µM (active); in [6], 73.7 µM (active); in [14], 0.445 µM (active).
